IEC-6 tox = cytotoxicity in IEC-6 intestinal epithelial cells, primary screen, cytotoxicity control for KLF5 inhibitor project, cell-based, luminescence. IEC-6 cytotoxicity, luminescence viability. inhibition, % at 5 µM. 290,000 compounds, 0.78% hits; in the data active = inhibition above about 22%;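 also: 0% = plate median of test compound wells and 100% = cytotoxic reference compound wells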
APP transl inh = inhibitors of APP translation via 5'UTR reporter, primary screen, APP 5'UTR luciferase, SH-SY5Y cells; SH-SY5Y APP 5'UTR-luciferase reporter, luminescence; inhibition, % at 2 µM; 190,000 compounds, 0.82% hits;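 active = inhibition above a set limit, derived from the sample mean plus 3 SD, cut at about 45% in these data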
BaF3 tox = parental Ba/F3 cell viability inhibition, counter-screen for JAK2V617F inhibitor project, murine pro-B, CellTiter-Glo luminescence; AID 1486, 2009; CellTiter-Glo ATP luminescence; 220,000 compounds, 1.1% hits; inhibition, % at 5.6 µM;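 active = inhibition above a per-campaign cutoff, the mean inhibition of all tested compounds plus 3 SD, cut at about 27% in these data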;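 also: 0% = DMSO wells and 100% = JAK Inhibitor I control wells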
Ba/F3 V617F tox = reduced viability of JAK2V617F-dependent Ba/F3 cells, primary screen, JAK2V617F inhibitor project, cell-based, Ba/F3 EpoR-JAK2V617F, luminescence; inhibition, % at 5.6 µM; AID 1446, 2008; 220,000 compounds, 1.1% hits; ATP luminescence;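 active = inhibition above the campaign mean plus 3 SD over all tested compounds, cut at about 24% in these data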;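 also: cytokine-independent growth of Ba/F3 cells driven by EpoR plus mutant JAK2; 0% = DMSO-treated cells and 100% = JAK inhibitor I control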
KLF5 inhibitor = KLF5 expression inhibitors, primary screen, DLD-1 cells, luminescence. 290,000 compounds, 0.23% hits. inhibition, % at 5 µM. DLD-1 KLF5 promoter-luciferase reporter. AID 1700, 2009;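 active = inhibition above a per-plate limit of that plate's mean compound inhibition plus 3 SD, cut at about 60% in these data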;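 also: 0% = DMSO wells and 100% = LY294002 at 200 µM; higher means less KLF5 promoter-driven luciferase light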
aSyn 5UTR inh = MLPCN primary screen, SNCA 5' untranslated region | alpha-synuclein 5'UTR reporter, inhibitor activity | inhibition, % (tested at 7.5 µM) | 300,000 compounds, 0.82% hits; in the data active = inhibition above about 60%;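 also: H4 neuroglioblastoma cells stably carrying SNCA 5'UTR luciferase fusion; 0% = DMSO wells and 100% = positive control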
Active calls of the source: *; ? = inconclusive; . = no result shown. Most compounds without a hit are left out; they make up all but 2.2% or so of the library.

SMILES | IEC-6 tox | APP transl inh | BaF3 tox | Ba/F3 V617F tox | KLF5 inhibitor | aSyn 5UTR inh
CCC(=O)Nc1nc2ccccc2n1Cc1ccc(Cl)cc1 | 12 | 27 | 6 | -3 | -10 | 72*
Cc1ccc(NC2=C(Cl)C(=O)c3ccccc3C2=O)cc1 | 2 | 96* | 4 | 3 | -9 | ?
COc1ccc(CN2CCSCC2)c(C)c1C | -1 | . | . | . | -50 | 9
Cc1ccc(-c2nc(-c3ccccc3)no2)c(Cl)c1 | -2 | -166 | 3 | -2 | -149 | 95*
O=[N+]([O-])c1ccc(Nc2ccccc2)c2nonc12 | 2 | . | . | . | -25 | 11
Cn1c(SCC(=O)NCCc2ccccc2)ncc(C(=O)Nc2ccccc2)c1=O | . | . | . | . | . | 14
COc1ccc(N2CC(C(=O)N/N=C/c3ccc(C)cc3)CC2=O)cc1 (stereo unspecified) | 16 | 83* | 5 | 7 | 21 | -23
COc1ccc(OC)c(NC(=O)Nc2nnc(N3CCC(C)CC3)s2)c1 | 1 | 48* | 10 | 3 | 0 | -8
C=CCn1c(C)nc2c(cnn2-c2ccccc2)c1=O | 1 | . | . | . | -14 | -10
Brc1ccc(N=Nc2ccc3ccccc3n2)cc1 | 12 | . | 0 | 0 | -31 | 95*
O=C(CS(=O)c1ccc(C(F)(F)F)cc1[N+](=O)[O-])Oc1ccccc1 (stereo unspecified) | 16 | -3 | 48* | 53* | -18 | 17
COc1ccc(C(=O)NCCSc2ccccc2)cc1OC | -3 | -46 | 9 | 0 | -81 | -129
O=[N+]([O-])c1cccc(N/N=C/c2cc([N+](=O)[O-])ccc2O)c1 | 2 | -8 | 3 | 1 | -26 | -70
c1ccc(-c2nnc(-c3ccccn3)nc2NC2CCCCC2)cc1 | 19 | 77* | 94* | 64* | 30 | 101*
Cc1c(C(C)C)c(=O)n(-c2ccc(S(=O)(=O)NCc3ccccc3)cc2)n1C | 6 | 8 | 72* | 42* | -21 | -35
C#CC[N+]1(CC#Cc2cccc3ccccc23)CCOCC1 | 1 | -13 | 50* | 81* | -16 | -2
C#CCn1cc[n+](CC(=O)N(C)C)c1 | 2 | -5 | 3 | -4 | -31 | 0
O=C(Cn1nnc2ccccc21)NNC(=O)c1ccccc1 | -2 | . | -1 | -1 | -16 | -6
c1ccc2nc(-c3ccc(N4CCOCC4)cc3)ccc2c1 | -6 | . | 5 | -2 | -48 | 104*
COc1ccc(C(=O)Nc2nnc(Cc3cccs3)s2)cc1OC | 4 | 0 | 41* | 39* | 14 | 26
CC1CCCCN1CCCNC(=O)CCCN1C(=O)c2cccnc2Sc2ccccc21 (stereo unspecified) | 4 | . | . | . | -1 | -4
CCC1=C/C(=C/c2sc3ccccc3[n+]2CC)CC(C)(C)C1 | -8 | -17 | 15 | 2 | -1 | -42
Cc1cccc(C)c1-n1c(C)cc(/C=N\Nc2ccc([N+](=O)[O-])cn2)c1C | 11 | 6 | 3 | 1 | -26 | -20
COc1cccc(/C=N/NC(=O)C(=O)Nc2ccccc2OC(F)(F)C(F)F)c1O | 2 | 33 | 0 | -3 | 13 | 71*
FC(F)Sc1ccc(-n2cc(-c3ccccc3)[n+]3c2CCC3)cc1 | -2 | -17 | 69* | 60* | -11 | -10
SMILES | IEC-6 tox | APP transl inh | BaF3 tox | Ba/F3 V617F tox | KLF5 inhibitor | aSyn 5UTR inh
Cc1c(CC(=O)N[C@@H](C)C(=O)O)c(=O)oc2cc3oc4c(c3cc12)CCCC4 | 1 | . | . | . | -53 | 6
CC(C)(C)C1=CC(=O)C(=O)C(C(C)(C)C)=C1 | 5 | 47* | 2 | -1 | -5 | -21
O=C(N/N=C/c1cccs1)c1n[nH]c2c1CCCC2 | 8 | . | 2 | 2 | -6 | 82*
CCOc1cc(C2C(C#N)=C(N)OC(C)=C2C(C)=O)c(Br)c(Br)c1OC(C)C (stereo unspecified) | 4 | 66* | 5 | 0 | 15 | 21
Cc1cc(C(N)=O)c2ccccc2n1 | 0 | 10 | 1 | 1 | -21 | 2
CCOc1ccc(N(C(=O)Nc2ccccc2)C2=NCCC2)cc1 | 1 | -20 | 3 | -3 | -16 | -4
C[n+]1c(/C=C/c2ccc3c(c2)OCO3)ccc2ccccc21 | 3 | -185 | 33* | 41* | -28 | -150
COC(=O)C(NC(=O)c1ccccc1C(=O)O)c1ccc2ccccc2c1 (stereo unspecified) | -2 | . | . | . | -5 | -7
O=C(c1cc([N+](=O)[O-])[nH]n1)N1CCSCC1 | 5 | . | -1 | -4 | -19 | 21
S=C(Nc1ccccc1)N1CCN(Cc2ccccc2)CC1 | 0 | . | 39* | 5 | 10 | -10
CCC(=O)Nc1ccc(NC(=S)Nc2ccccc2)cc1 | -2 | -11 | 58* | -2 | -18 | -10
CCN1CCc2c(C#N)c(NCc3ccccc3)nc(N(CC)CC)c2C1 | -11 | 5 | 50* | 19 | -6 | 37
C=CC[n+]1ccn(-c2nc3ccccc3nc2[N-]S(=O)(=O)c2cccs2)c1 | -1 | . | 86* | 92* | -20 | -23
Cc1ccc(NC(=O)Cn2nnc(-c3ccccc3NC(=O)c3cccs3)n2)cc1 | 7 | -14 | 5 | 0 | -14 | 67*
CCS(=O)(=O)c1ccc(O)c(NC(=O)c2cc(OC)c(OC)c(OC)c2)c1 | -5 | -5 | -1 | -2 | -20 | 7
NNC(=O)c1sc2cc(C(F)(F)F)cnc2c1-c1ccccn1 | 0 | -3 | 2 | 0 | -20 | 17
Cc1ccc(-c2ccc(=O)n(Cc3cccc(Br)c3)n2)cc1 | 0 | . | . | . | -28 | 0
COc1ccc(OC)c(NC(=O)CN(c2ccc(C)cc2)S(=O)(=O)c2c(C)noc2C)c1 | -1 | -10 | 0 | -1 | 10 | 12
Cc1ccc(NC(=O)c2ccc(CNS(=O)(=O)c3cccc(C(F)(F)F)c3)cc2)cc1 | 5 | 17 | 33* | 4 | -21 | 12
O=C(N/N=C/C=C/c1ccccc1)c1n[nH]c2c1CCC2 | 11 | 60* | 7 | 10 | -7 | 70*
Cn1c(=O)c(C(=O)NCc2ccc(Cl)cc2)c(O)c2ccccc21 | -4 | . | . | . | -34 | 5
Cc1c(CCOC(=O)CC23CC4CC(CC(C4)C2)C3)sc[n+]1Cc1ccccc1 | 0 | -10 | 41* | 29* | -37 | 8

Screening results as filed in PubChem BioAssay.
